Measured values published in the supplement of paper PMC4466140.

Target: AgAbp1
Assay: SPOT peptide array binding signal intensity (averaged, normalized) (arbitrary units (background-subtracted, floor 0; scale differs between SH3 domains)); higher = stronger binding of the SH3 domain to the peptide
Method in brief: (§1)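 Binding signal refers to normalized, background-subtracted spot intensity averaged over replicates, expressed in arbitrary units that differ between domains. GST-fused SH3 domains from four yeast species were incubated at 10 μg/ml overnight at 4°C on cellulose membranes of synthetic 15-mer peptides with cysteines replaced by serines. Bound protein was detected with anti-GST antibody, an HRP anti-mouse secondary and luminol, and quantified with Genespotter.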

Binder | SPOT peptide array binding signal intensity
QTREPNEPPPPSPAM | ≤ 0

Target: AgBbc1
Assay: as above
Method in brief: as §1

Binder | SPOT peptide array binding signal intensity
QTREPNEPPPPSPAM | ≤ 0

Target: AgBem1-D1
Assay: as above
Method in brief: as §1

Binder | SPOT peptide array binding signal intensity
QTREPNEPPPPSPAM | ≤ 0

Target: AgBzz1-D1
Assay: as above
Method in brief: as §1

Binder | SPOT peptide array binding signal intensity
QTREPNEPPPPSPAM | 1.5

Target: AgBzz1-D2
Assay: as above
Method in brief: as §1

Binder | SPOT peptide array binding signal intensity
QTREPNEPPPPSPAM | 4

Target: AgCyk3
Assay: as above
Method in brief: as §1

Binder | SPOT peptide array binding signal intensity
QTREPNEPPPPSPAM | ≤ 0

Target: AgFus1
Assay: as above
Method in brief: as §1

Binder | SPOT peptide array binding signal intensity
QTREPNEPPPPSPAM | ≤ 0

Target: AgHof1
Assay: as above
Method in brief: as §1

Binder | SPOT peptide array binding signal intensity
QTREPNEPPPPSPAM | 2.5

Target: AgHse1
Assay: as above
Method in brief: as §1

Binder | SPOT peptide array binding signal intensity
QTREPNEPPPPSPAM | ≤ 0

Target: AgLsb1
Assay: as above
Method in brief: as §1

Binder | SPOT peptide array binding signal intensity
QTREPNEPPPPSPAM | ≤ 0

Target: AgLsb4
Assay: as above
Method in brief: as §1

Binder | SPOT peptide array binding signal intensity
QTREPNEPPPPSPAM | ≤ 0

Target: AgMyo5
Assay: as above
Method in brief: as §1

Binder | SPOT peptide array binding signal intensity
QTREPNEPPPPSPAM | 1420

Target: AgNbp2
Assay: as above
Method in brief: as §1

Binder | SPOT peptide array binding signal intensity
QTREPNEPPPPSPAM | ≤ 0

Target: AgRvs167
Assay: as above
Method in brief: as §1

Binder | SPOT peptide array binding signal intensity
QTREPNEPPPPSPAM | 0.667

Target: AgSho1
Assay: as above
Method in brief: as §1

Binder | SPOT peptide array binding signal intensity
QTREPNEPPPPSPAM | ≤ 0

Target: AgSla1-D1-D2
Assay: as above
Method in brief: as §1

Binder | SPOT peptide array binding signal intensity
QTREPNEPPPPSPAM | ≤ 0

Target: AgSla1-D3
Assay: as above
Method in brief: as §1

Binder | SPOT peptide array binding signal intensity
QTREPNEPPPPSPAM | ≤ 0

Target: CaAbp1-D1
Assay: as above
Method in brief: as §1

Binder | SPOT peptide array binding signal intensity
QTREPNEPPPPSPAM | ≤ 0

Target: CaAbp1-D2
Assay: as above
Method in brief: as §1

Binder | SPOT peptide array binding signal intensity
QTREPNEPPPPSPAM | ≤ 0

Target: CaBbc1
Assay: as above
Method in brief: as §1

Binder | SPOT peptide array binding signal intensity
QTREPNEPPPPSPAM | ≤ 0

Target: CaBem1-D1
Assay: as above
Method in brief: as §1

Binder | SPOT peptide array binding signal intensity
QTREPNEPPPPSPAM | ≤ 0

Target: CaBzz1-D1
Assay: as above
Method in brief: as §1

Binder | SPOT peptide array binding signal intensity
QTREPNEPPPPSPAM | 8

Target: CaBzz1-D2
Assay: as above
Method in brief: as §1

Binder | SPOT peptide array binding signal intensity
QTREPNEPPPPSPAM | ≤ 0

Target: CaCyk3
Assay: as above
Method in brief: as §1

Binder | SPOT peptide array binding signal intensity
QTREPNEPPPPSPAM | ≤ 0

Target: CaFus1
Assay: as above
Method in brief: as §1

Binder | SPOT peptide array binding signal intensity
QTREPNEPPPPSPAM | 6.5

Target: CaHof1
Assay: as above
Method in brief: as §1

Binder | SPOT peptide array binding signal intensity
QTREPNEPPPPSPAM | 0.25

Target: CaHse1
Assay: as above
Method in brief: as §1

Binder | SPOT peptide array binding signal intensity
QTREPNEPPPPSPAM | 0.75

Target: CaLsb1
Assay: as above
Method in brief: as §1

Binder | SPOT peptide array binding signal intensity
QTREPNEPPPPSPAM | 0.25

Target: CaLsb4
Assay: as above
Method in brief: as §1

Binder | SPOT peptide array binding signal intensity
QTREPNEPPPPSPAM | ≤ 0

Target: CaMyo5
Assay: as above
Method in brief: as §1

Binder | SPOT peptide array binding signal intensity
QTREPNEPPPPSPAM | 108
